The nature of assay [1]: anti-His antibody binders, primary screen, artefact control for SMM control protein annotation, biochemical, small-molecule microarray, 635 nm fluorescence (AID 1128).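 Further: score merges feature fluorescence with signal-to-noise for each printed compound spot.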 The conditions noted are these: anti-His Alexa647 antibody binding, higher = more signal.
The subject of assay [2] is Human papillomavirus type 1a E7 protein (residues 1-88). Kind of assay: HPV1a E7 small-molecule binders, primary screen, biochemical, small-molecule microarray, residues 1-88, 635 nm (AID 1129). Particulars: small-molecule microarray binding, fluorescence 635 nm; higher = more signal.
Assay [3] deals with Focal adhesion kinase 1 (Homo sapiens) (UniProt Q05397). The assay is described as follows: small-molecule microarray binders of FAK, primary screen, biochemical, 635/667 nm fluorescence, BSA, DTT (AID 1130).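 Further: composite of spot emission at 667 nm and signal to noise over triplicate slides.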 The conditions noted are these: PTK2 binding, 635 nm fluorescence, higher = more signal.
Focal adhesion kinase 1 (Homo sapiens), sequence (Q05397 whole entry, looked up): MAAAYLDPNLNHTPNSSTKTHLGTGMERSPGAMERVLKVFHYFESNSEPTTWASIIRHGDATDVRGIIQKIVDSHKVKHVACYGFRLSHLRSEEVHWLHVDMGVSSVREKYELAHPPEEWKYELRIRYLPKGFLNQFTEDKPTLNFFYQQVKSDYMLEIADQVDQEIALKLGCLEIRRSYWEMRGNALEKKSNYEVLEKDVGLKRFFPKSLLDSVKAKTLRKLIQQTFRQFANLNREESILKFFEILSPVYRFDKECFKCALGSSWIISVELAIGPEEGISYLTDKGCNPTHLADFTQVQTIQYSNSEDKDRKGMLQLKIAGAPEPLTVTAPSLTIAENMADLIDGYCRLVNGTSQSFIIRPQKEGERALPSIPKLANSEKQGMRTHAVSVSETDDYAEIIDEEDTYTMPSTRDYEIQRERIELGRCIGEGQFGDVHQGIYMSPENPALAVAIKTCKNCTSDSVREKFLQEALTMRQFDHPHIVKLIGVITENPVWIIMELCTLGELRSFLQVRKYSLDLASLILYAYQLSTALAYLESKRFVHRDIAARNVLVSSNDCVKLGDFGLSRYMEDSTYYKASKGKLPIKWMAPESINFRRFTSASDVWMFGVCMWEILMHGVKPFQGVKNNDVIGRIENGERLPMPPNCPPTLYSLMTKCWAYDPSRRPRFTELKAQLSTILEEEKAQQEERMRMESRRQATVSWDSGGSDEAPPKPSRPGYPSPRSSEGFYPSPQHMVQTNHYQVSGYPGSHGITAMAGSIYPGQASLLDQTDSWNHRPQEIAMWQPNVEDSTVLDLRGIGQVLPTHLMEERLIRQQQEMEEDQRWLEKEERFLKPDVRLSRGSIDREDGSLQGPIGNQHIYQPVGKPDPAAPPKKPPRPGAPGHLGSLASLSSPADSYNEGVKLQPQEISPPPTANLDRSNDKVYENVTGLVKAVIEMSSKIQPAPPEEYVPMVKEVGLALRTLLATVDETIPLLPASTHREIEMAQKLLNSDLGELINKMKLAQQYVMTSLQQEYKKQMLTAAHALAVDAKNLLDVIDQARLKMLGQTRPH
In assay [4] the test system is Fibrinogen (Alexa647-labelled). Kind of assay: fibrinogen binders on compound microarrays, profiling panel, artefact control for SMM control-protein annotation, biochemical, small-molecule microarray, 635/667 nm fluorescence (AID 1131).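 Further: z-score merges 667 nm fluorescence with per-spot signal-to-noise over triplicate slides.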 The conditions noted are these: fibrinogen-A647 binding fluorescence, higher = more signal.
Assay [5] deals with Follistatin (Homo sapiens) (UniProt P19883). The assay is described as follows: follistatin binders on small-molecule microarrays, primary screen, biochemical, small-molecule microarray, 635/667 nm fluorescence (AID 1132). Particulars: FST binding, 635 nm fluorescence, higher = more signal.
Follistatin (Homo sapiens), sequence (P19883 whole entry, looked up): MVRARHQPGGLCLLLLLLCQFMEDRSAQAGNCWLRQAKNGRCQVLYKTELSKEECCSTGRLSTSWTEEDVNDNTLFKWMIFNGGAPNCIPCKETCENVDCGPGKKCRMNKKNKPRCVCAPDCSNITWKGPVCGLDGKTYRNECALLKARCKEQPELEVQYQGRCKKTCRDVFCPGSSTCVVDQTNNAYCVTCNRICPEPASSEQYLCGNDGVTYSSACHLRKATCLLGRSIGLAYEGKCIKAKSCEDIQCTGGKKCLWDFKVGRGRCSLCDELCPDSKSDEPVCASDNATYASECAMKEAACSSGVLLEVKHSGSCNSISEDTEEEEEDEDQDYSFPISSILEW
Assay [6] deals with Fibroblast growth factor 2 (Homo sapiens) (UniProt P09038). Kind of assay: FGF2 binders on small-molecule microarrays, primary screen, biochemical, small-molecule microarray, 635/667 nm fluorescence (AID 1133). The conditions noted are these: small-molecule microarray binding, FGF2, fluorescence 635/667; higher = more signal.
Fibroblast growth factor 2 (Homo sapiens), sequence (P09038 whole entry, looked up): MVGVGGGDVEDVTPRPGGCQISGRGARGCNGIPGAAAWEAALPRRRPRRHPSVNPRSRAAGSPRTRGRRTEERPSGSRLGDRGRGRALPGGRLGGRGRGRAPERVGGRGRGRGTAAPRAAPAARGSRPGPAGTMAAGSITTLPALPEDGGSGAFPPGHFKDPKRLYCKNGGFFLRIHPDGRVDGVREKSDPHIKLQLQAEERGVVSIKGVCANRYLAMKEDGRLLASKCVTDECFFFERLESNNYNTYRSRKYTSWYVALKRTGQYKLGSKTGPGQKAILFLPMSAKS
The nature of assay [7]: mitochondrial membrane potential change in A549 cells, profiling panel, cell-based, JC-1 fluorescence, basal, 24 h, 100 nL (AID 1138).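 Further: A549 lung adenocarcinoma cells under basal conditions with no added stimulus; test concentration not given here.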 The conditions noted are these: higher = more signal.
In another assay the test system is Lefty1. The assay is described as follows: Lefty1 binders on small-molecule microarrays, primary screen, biochemical, small-molecule microarray, 635/667 nm fluorescence (AID 1139). Particulars: small-molecule microarray binding, fluorescence 635/667; higher = more signal.
Assay [8] relates to wheat germ agglutinin (Triticum aestivum), Alexa647-labelled. The assay is described as follows: wheat germ agglutinin binders on compound microarrays, profiling panel, artefact control for SMM control-protein annotation, biochemical, small-molecule microarray, 635/667 nm fluorescence (AID 1140).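 Further: score merges 667 nm feature emission with signal to noise over triplicate slides.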 Particulars: WGA-A647 binding, 635 nm fluorescence, higher = more signal.
The target of assay [9] is Luciferin 4-monooxygenase (Photinus pyralis) (UniProt P08659). Kind of assay: firefly luciferase enzyme inhibitors, primary screen, biochemical, luminescence, purified enzyme, 2006 set (AID 1141).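 Further: cell-free assay with purified firefly luciferase at 100 ng per well in PBS; test concentration not given here.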 Particulars: SteadyGlo luminescence, 30 min, higher = more signal, called active from +8 up or from −8 down.
Luciferin 4-monooxygenase (Photinus pyralis), sequence (P08659 whole entry, looked up): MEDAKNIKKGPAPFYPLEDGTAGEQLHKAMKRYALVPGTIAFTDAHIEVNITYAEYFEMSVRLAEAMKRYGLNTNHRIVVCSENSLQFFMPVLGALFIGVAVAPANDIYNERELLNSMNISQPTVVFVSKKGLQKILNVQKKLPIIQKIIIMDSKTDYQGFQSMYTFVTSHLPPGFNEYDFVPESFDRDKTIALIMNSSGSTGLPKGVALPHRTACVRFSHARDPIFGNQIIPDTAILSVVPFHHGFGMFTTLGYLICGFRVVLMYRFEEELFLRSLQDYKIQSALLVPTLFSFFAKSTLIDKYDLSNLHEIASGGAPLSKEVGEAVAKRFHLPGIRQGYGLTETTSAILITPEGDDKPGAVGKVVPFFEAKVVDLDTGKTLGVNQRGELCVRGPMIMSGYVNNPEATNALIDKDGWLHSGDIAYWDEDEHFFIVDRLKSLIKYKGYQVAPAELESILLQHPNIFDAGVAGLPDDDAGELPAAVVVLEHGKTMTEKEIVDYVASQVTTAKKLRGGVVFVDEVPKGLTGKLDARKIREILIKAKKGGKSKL
For assay [10], the system named is Wnt5a (protein binding on small-molecule microarray). The assay is described as follows: Wnt5a binders on small-molecule microarray, primary screen, biophysical, 635/667 nm fluorescence (AID 1142).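 Further: fluorescence read at 667 nm with signal to noise per printed feature.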 The conditions noted are these: 635 nm fluorescence, higher = more signal.
Assay [11] in a line: cell viability in Huh7 cells, primary screen, cytotoxicity control for HCV replication inhibitor project, CellTiter-Glo luminescence, basal, 48 h (AID 1143).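 Further: Huh7 hepatoma cells carrying a hepatitis C replication reporter with no stimulus; test concentration not given here.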 Particulars: Huh7 HCV replicon, higher = more signal, called active from +8 up or from −8 down. For orientation: ATP-based viability assays read luminescence as a measure of living cells.
A short description of assay [12]: P. aeruginosa biofilm formation inhibitors, primary screen, PAO1 strain, BacTiter-Glo luminescence, LB-PBS (AID 1144). Particulars: 12 h, higher = more signal.
A short description of assay [13]: CREB reporter modulators without forskolin, primary screen, cell-based, PC12, CRE-LacZ reporter, unstimulated (AID 1145). The conditions noted are these: no forskolin, luminescence, 4.5 h, higher = more signal, called active from +8 up or from −8 down.
Assay [14] in a line: CREB reporter modulators under forskolin, primary screen, cell-based, PC12, CRE-LacZ reporter, forskolin-stimulated (AID 1146).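 Further: PC12 cells with 6xCRE LacZ reporter stimulated by forskolin 10 µM; beta-galactosidase reporter signal reflecting CREB driven transcription.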 The conditions noted are these: luminescence, 4.5 h, higher = more signal, called active from +8 up or from −8 down.
The target in assay [15] is Streptavidin (Streptomyces avidinii) (UniProt P22629). Kind of assay: streptavidin binders on small-molecule microarray, primary screen, artefact control for SMM compound annotation, biophysical, 635/667 nm fluorescence (AID 1147).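 Further: signal reflects streptavidin binding to arrayed compounds as a control protein.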 Particulars: streptavidin binding, higher = more signal.
Streptavidin (Streptomyces avidinii), sequence (P22629 whole entry, looked up): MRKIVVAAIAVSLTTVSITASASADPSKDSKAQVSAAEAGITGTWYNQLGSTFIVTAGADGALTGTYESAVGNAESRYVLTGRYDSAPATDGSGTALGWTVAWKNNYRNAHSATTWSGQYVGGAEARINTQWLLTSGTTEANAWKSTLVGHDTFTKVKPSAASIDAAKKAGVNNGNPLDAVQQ
Assay [16] can be described thus: small-molecule binders of probe aInhba, primary screen, biochemical, small-molecule microarray, 635/667 nm fluorescence (AID 1148).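 Further: score merges 667nm spot fluorescence with signal-to-noise for antibody binding to printed compounds.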 Particulars: higher = more signal.
Assay [17] concerns the target Torsin-1A (Homo sapiens) (UniProt O14656). The assay is described as follows: torsin A binders from cell lysate, primary screen, small-molecule microarray, wild-type, 635/667 nm (AID 1149). Particulars: COS7 hTOR1A-WT lysate, 635 nm fluorescence, higher = more signal.
The target is the same in assay [18]. Kind of assay: small-molecule binders of mutant TOR1A in lysate, primary screen, cell lysate, small-molecule microarray, COS7 lysate, 635/667 nm fluorescence (AID 1150).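 Further: score pools 667 nm emission and signal to noise measuring lysate protein binding.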 Particulars: COS7 hTOR1A mutant lysate, 635 nm fluorescence, higher = more signal.
The test system of assay [19] is Sonic hedgehog protein (Shh). Kind of assay: small-molecule binders of Shh protein, primary screen, biochemical, small-molecule microarray, 635/667 nm fluorescence (AID 1151).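 Further: Shh protein binding to compounds spotted on small-molecule microarray slides; score combines spot fluorescence intensity with signal-to-noise across triplicate slides.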 The conditions noted are these: small-molecule microarray binding, 635 nm fluorescence; higher = more signal.

Activity calls are given as the source filed them. Unless noted, how the calls were made is not given here.

Torsin-1A (Homo sapiens), sequence (O14656 whole entry, looked up): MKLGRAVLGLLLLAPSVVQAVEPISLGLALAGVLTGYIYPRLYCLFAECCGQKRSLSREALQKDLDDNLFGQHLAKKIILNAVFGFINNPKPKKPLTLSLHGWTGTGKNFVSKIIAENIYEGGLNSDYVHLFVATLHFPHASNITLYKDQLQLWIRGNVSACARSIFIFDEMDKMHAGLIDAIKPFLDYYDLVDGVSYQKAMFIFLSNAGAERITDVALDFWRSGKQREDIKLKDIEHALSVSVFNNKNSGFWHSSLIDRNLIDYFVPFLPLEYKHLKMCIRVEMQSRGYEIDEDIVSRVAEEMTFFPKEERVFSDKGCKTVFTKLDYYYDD

On to `CC(C)C[C@@H]1NC(=O)[C@@H]2C[C@H](C(=O)NCCCC[N+](C)(C)C)[C@H](c3ccc(O)cc3)N2C1=O`, for which the composite z-score was 2.63 in assay [1]; 0.643 in assay [2]; -0.133 in assay [3]; 0.354 in assay [4]; 1.42 in assay [5]; 1.76 in assay [6]. Further, the composite z-score was determined as 1.67 in the assay with Lefty1; 0.479 in assay [8]; 0.814 in assay [10]; 0.0306 in assay [15]; 0.0669 in [16]; 1.47 in the assay with Torsin-1A (Homo sapiens) [17]. Further, the composite z-score in the assay with Torsin-1A (Homo sapiens) [18] worked out at 1.2; in [19], 2.13. Also, the z-score is -0.694 in [7]; -0.948 (inactive) in assay [9]; -0.394 (inactive) in [11]; -1.08 (inactive) in [12]; 0.285 (inactive) in [13]; -0.387 (inactive) in [14].
Turning to `CN(C)CCCC[C@@H]1NC(=O)[C@H]2C[C@@H](C(=O)NCc3ccc(F)cc3)[C@@H](c3ccc(O)cc3)N2C1=O`, the composite z-score is 2.75 in assay [1]; 0.0526 in [2]; -0.193 in assay [3]; 0.563 in [4]; 1.41 in [5]; 1.93 in [6]. In addition, the composite z-score is 1.64 with Lefty1; 0.419 in [8]; 0.727 in [10]; -0.122 in [15]; 0.0676 in assay [16]; 1.12 with Torsin-1A (Homo sapiens) [17]. In addition, the composite z-score in the assay with Torsin-1A (Homo sapiens) [18] was determined as 0.587; in assay [19], 2.15. Further, the z-score was 0.742 in [7]; -1.23 (inactive) in assay [9]; 0.0491 (inactive) in [11]; 0.792 (inactive) in [12]; 0.0084 (inactive) in assay [13]; -0.19 (inactive) in [14].
For `C[N+](C)(C)CCCC[C@@H]1NC(=O)[C@H]2C[C@@H](C(=O)NCCCCCNC(=O)CS)[C@@H](c3ccc(O)cc3)N2C1=O`, the composite z-score in assay [1] was 2.82; in assay [2] it was 0.785; in assay [3] it was 0.336; in assay [4] it was 0.9; in [5], 1.07; in assay [6], 0.826. Besides, the composite z-score with Lefty1 is 0.349; in [8], 0.215; in assay [10], 0.084; in assay [15], 0.354; in assay [16], -0.045; with Torsin-1A (Homo sapiens) [17], 0.327. Besides, the figures for the composite z-score (with Torsin-1A (Homo sapiens) [18]; in assay [19]) were 0.891 and 0.748, respectively. Besides, the z-score in assay [7] is 0.455; in assay [9], -1.2 (inactive); in assay [11], -0.523 (inactive); in [12], -1.39 (inactive); in [13], 0.0084 (inactive); in assay [14] it was -0.165 (inactive).
Turning to `CCOC(=O)C[C@H]1[C@H](OC(=O)c2ccc(-c3ccccc3)cc2)[C@@H](NC(=O)c2ccc3ccccc3c2)c2cc(OCCCO)ccc2N1C(=O)c1ccccc1`, the composite z-score in assay [1] turned out to be 0.137; in assay [2], 1.05; in assay [3], 0.19; in assay [4] it was 0.118; in assay [5], 0.0533; in assay [6], 0.831. Also, the composite z-score in the assay with Lefty1 came out at 0.669; in [8] it was 0.3; in assay [10], 0.247; in [15], 0.114; in assay [16], 0.0497; with Torsin-1A (Homo sapiens) [17] it was 0.742. The values for the composite z-score (with Torsin-1A (Homo sapiens) [18]; in [19]) were 0.988 and 0.27, respectively. The z-score was 0.257 in assay [7]; 0.61 (inactive) in assay [9]; -0.433 (inactive) in [11]; 0.0625 (inactive) in assay [12]; 0.544 (inactive) in [13]; 1.09 (inactive) in assay [14].
With `Cc1c(NC(=O)/C(C#N)=C/c2ccc(Cl)cc2)c(=O)n(-c2ccccc2)n1C`, the composite z-score in assay [1] is 0.753; in assay [2], 0.8; in [3] it was -0.171; in [4], 1.03; in assay [5], 0.114; in [6] it was 0.627. Moreover, the composite z-score in the assay on Lefty1 is 0.466; in [8], 0.794; in [10], -0.159; in assay [15], 1.33; in [16], -0.0259; in the assay with Torsin-1A (Homo sapiens) [17], 0.34. The values for the composite z-score (with Torsin-1A (Homo sapiens) [18]; in [19]) were 0.407 and -0.217, respectively. The z-score in [7] is 1.28; in assay [9] it was -0.304 (inactive); in [11] it was -1.62 (inactive); in assay [12] it was -1.04 (inactive); in assay [13], -0.374 (inactive); in assay [14], -1.64 (inactive).

Source of the values: PubChem BioAssay.
